Laboratory results published in PubChem BioAssay AID1159580 (chemical genetic matrix, 2015).
About 2,000 (36%) of roughly 5,500 compounds were called active. Roughly 18% stayed inconclusive and do not appear here. No stated cut-off is given here; in the data, active means normalized growth mostly below about 0.91 (no sharp cut-off); inconclusive means no clear call, values can overlap the other calls; inactive means mostly above about 0.92. The list shows a part of the results.

Assay: chemical genetic growth profiling, strain panel (AID 1159580);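 further: tested at 20 µM; growth read once vehicle control cultures reached saturation at 30 °C; 1 = growth at the plate median or of vehicle wells; lower values mean less growth of the strain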
Conditions: growth OD

Measured: normalized growth

CC(C)=CCCC1(C)C=Cc2c(O)c3c(c(CC=C(C)C)c2O1)OC12C(=CC4CC1C(C)(C)OC2(C/C=C(/C)C(=O)O)C4=O)C3=O (stereo not drawn)
inactive: S. cerevisiae deletion strains, locus YJR066W, strain TOR1, active compounds read low 0.825 | S. cerevisiae deletion strains, locus YKL009W, strain mrt4, active compounds read low 0.965 | S. cerevisiae deletion strains, locus YKL068W, active compounds read low 0.943 | S. cerevisiae deletion strains, locus YKR026C, strain gcn3, active compounds read low 0.973 | S. cerevisiae deletion strains, locus YKR091W, strain srl3, active compounds read low 0.96 | S. cerevisiae deletion strains, locus YLL041C, strain sdh2, active compounds read low 0.958 | S. cerevisiae deletion strains, locus YLR039C, strain RIC1, active compounds read low 0.873 | S. cerevisiae deletion strains, locus YLR102C, strain apc9, active compounds read low 0.97 | S. cerevisiae deletion strains, locus YLR262C, strain YPT6, active compounds read low 0.783 | S. cerevisiae deletion strains, locus YLR357W, strain rsc2, active compounds read low 1.02 | S. cerevisiae deletion strains, locus YLR370C, strain arc18, active compounds read low 0.984 | S. cerevisiae deletion strains, locus YLR371W, strain rom2, active compounds read low 0.955 | S. cerevisiae deletion strains, locus YLR384C, strain iki3, active compounds read low 0.989 | S. cerevisiae deletion strains, locus YML016C, strain PPZ1, active compounds read low 0.963 | S. cerevisiae deletion strains, locus YML124C, strain tub3, active compounds read low 0.979 | S. cerevisiae deletion strains, locus YMR078C, strain ctf18, active compounds read low 0.98 | S. cerevisiae deletion strains, locus YMR125W, strain sto1, active compounds read low 0.938 | S. cerevisiae deletion strains, locus YMR129W, active compounds read low 0.951 | S. cerevisiae deletion strains, locus YMR263W, strain SAP30, active compounds read low 0.947 | S. cerevisiae deletion strains, locus YNL067W, strain RPL9B, active compounds read low 0.93 | S. cerevisiae deletion strains, locus YNL153C, strain GIM3, active compounds read low 0.923 | S. cerevisiae deletion strains, locus YNL248C, strain rpa49, active compounds read low 0.976 | S. cerevisiae deletion strains, locus YNL250W, strain rad50, active compounds read low 0.952 | S. cerevisiae deletion strains, locus YNL271C, strain bni1, active compounds read low 0.981 | S. cerevisiae deletion strains, locus YNL298W, strain CLA4, active compounds read low 0.976 | S. cerevisiae deletion strains, locus YNL322C, strain KRE1 (second series), active compounds read low 0.964 | S. cerevisiae deletion strains, locus YNR049C, strain mso1, active compounds read low 0.978 | S. cerevisiae deletion strains, locus YNR052C, strain pop2, active compounds read low 0.928 | S. cerevisiae deletion strains, locus YOL012C, strain htz1 0.349 | S. cerevisiae deletion strains, locus YOR001W, strain rrp6, active compounds read low 0.918 | S. cerevisiae deletion strains, locus YOR069W, strain VPS5, active compounds read low 0.975 | S. cerevisiae deletion strains, locus YOR080W, strain dia2, active compounds read low 0.982 | S. cerevisiae deletion strains, locus YOR136W, strain idh2, active compounds read low 0.958 | S. cerevisiae deletion strains, locus YOR144C, strain elg1, active compounds read low 0.946 | S. cerevisiae deletion strains, locus YOR231W, strain MKK1, active compounds read low 0.884 | S. cerevisiae deletion strains, locus YOR316C, strain cot1, active compounds read low 0.97 | S. cerevisiae deletion strains, locus YPL106C, strain sse1, active compounds read low 1.01 | S. cerevisiae deletion strains, locus YPR119W, strain clb2, active compounds read low 0.988 | S. cerevisiae deletion strains, locus YPR141C, strain kar3, active compounds read low 0.982
active: S. cerevisiae deletion strains, locus YJL187C, strain SWE1, active compounds read low 0.851 | S. cerevisiae deletion strains, locus YJR043C, strain POL32, active compounds read low 0.821 | S. cerevisiae deletion strains, locus YKL085W, strain MDH1 (second series), active compounds read low 0.925 | S. cerevisiae deletion strains, locus YKL085W, strain MDH1, active compounds read low 0.925 | S. cerevisiae deletion strains, locus YKL160W, strain elf1, active compounds read low 0.842 | S. cerevisiae deletion strains, locus YKR001C, strain vps1, active compounds read low 0.628 | S. cerevisiae deletion strains, locus YLL001W, strain dnm1, active compounds read low 0.881 | S. cerevisiae deletion strains, locus YLL026W, active compounds read low 0.888 | S. cerevisiae deletion strains, locus YLR027C, strain aat2, active compounds read low 0.827 | S. cerevisiae deletion strains, locus YLR058C, strain SHM2, active compounds read low 0.884 | S. cerevisiae deletion strains, locus YLR113W, strain HOG1, active compounds read low 0.685 | S. cerevisiae deletion strains, locus YLR221C, strain rsa3, active compounds read low 0.871 | S. cerevisiae deletion strains, locus YLR258W, strain gsy2, active compounds read low 0.861 | S. cerevisiae deletion strains, locus YLR262C, strain YPT6 (second series), active compounds read low 0.685 | S. cerevisiae deletion strains, locus YLR268W, strain sec22, active compounds read low 0.84 | S. cerevisiae deletion strains, locus YLR320W, strain mms22, active compounds read low 0.732 | S. cerevisiae deletion strains, locus YLR330W, strain CHS5, active compounds read low 0.756 | S. cerevisiae deletion strains, locus YLR342W, strain FKS1 (second series), active compounds read low 0.703 | S. cerevisiae deletion strains, locus YLR342W, strain FKS1, active compounds read low 0.854 | S. cerevisiae deletion strains, locus YLR418C, strain cdc73, active compounds read low 0.487 | S. cerevisiae deletion strains, locus YML032C, strain rad52, active compounds read low 0.879 | S. cerevisiae deletion strains, locus YML120C, strain ndi1, active compounds read low 0.855 | S. cerevisiae deletion strains, locus YMR058W, strain fet3, active compounds read low 0.507 | S. cerevisiae deletion strains, locus YMR205C, strain PFK2, active compounds read low 0.623 | S. cerevisiae deletion strains, locus YMR223W, strain ubp8, active compounds read low 0.853 | S. cerevisiae deletion strains, locus YMR231W, strain pep5, active compounds read low 0.911 | S. cerevisiae deletion strains, locus YMR307W, strain GAS1, active compounds read low 0.571 | S. cerevisiae deletion strains, locus YNL071W, strain lat1, active compounds read low 0.324 | S. cerevisiae deletion strains, locus YNL183C, strain NPR1, active compounds read low 0.8 | S. cerevisiae deletion strains, locus YNL209W, strain ssb2, active compounds read low 0.76 | S. cerevisiae deletion strains, locus YNL233W, strain BNI4, active compounds read low 0.772 | S. cerevisiae deletion strains, locus YNL307C, strain MCK1, active compounds read low 0.382 | S. cerevisiae deletion strains, locus YOL147C, strain pex11, active compounds read low 0.929 | S. cerevisiae deletion strains, locus YOR061W, strain CKA2, active compounds read low 0.785 | S. cerevisiae deletion strains, locus YOR070C, strain gyp1, active compounds read low 0.796 | S. cerevisiae deletion strains, locus YOR083W, strain WHI5, active compounds read low 0.842 | S. cerevisiae deletion strains, locus YOR106W, strain vam3, active compounds read low 0.662 | S. cerevisiae deletion strains, locus YOR184W, strain ser1, active compounds read low 0.64 | S. cerevisiae deletion strains, locus YOR265W, strain rbl2, active compounds read low 0.886 | S. cerevisiae deletion strains, locus YOR270C, strain vph1, active compounds read low 0.632 | S. cerevisiae deletion strains, locus YOR290C, strain snf2, active compounds read low 0.836 | S. cerevisiae deletion strains, locus YPL051W, strain arl3, active compounds read low 0.764 | S. cerevisiae deletion strains, locus YPL078C, strain atp4, active compounds read low 0.885 | S. cerevisiae deletion strains, locus YPL240C, strain hsp82, active compounds read low 0.908 | S. cerevisiae deletion strains, locus YPL256C, strain CLN2, active compounds read low 0.816 | S. cerevisiae deletion strains, locus YPR163C, strain tif3, active compounds read low 0.9 | S. cerevisiae deletion strains, locus YPR167C, strain met16, active compounds read low 0.91 | S. cerevisiae deletion strains, strain wtn01, active compounds read low 0.868 | S. cerevisiae strains, strain wild type, active compounds read low 0.78
